Assay [1] addresses Peroxisome proliferator-activated receptor gamma (Homo sapiens) (UniProt P37231). The experiment in a line: qHTS assay for small molecule antagonists of peroxisome proliferator-activated receptor gamma signaling (AID 588537; active means well fitted inhibition curve with a large enough effect in the signal ratio, with a control signal flat, not every such curve was filed as active; the % refers to the signal ratio;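 further: reporter cells co-stimulated with 50 nM rosiglitazone agonist during compound treatment; % of control where 0% means no effect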). An outline of the steps:
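Step one: plate 3000 HEK293 UAS-bla cells per well in medium with 1% stripped serum and hold 6-6.5 h at 37 C. Step two: add compound and 50 nM agonist for 16 h. Step three: CCF4 loading, fluorescence read.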

The target in assay [2] is Vitamin D3 receptor (Homo sapiens) (UniProt P11473). The experiment in a line: qHTS assay for small molecule antagonists of vitamin D receptor signaling (AID 588541; calls by dose curve;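 further: receptor activated by calcitriol during compound treatment; series mostly up to about 77 µM; on the % scale 0 is the no-effect control and ±100 the full control effect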). An outline of the steps:
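VDR-UAS-bla HEK293T cells in 2% charcoal-stripped FBS were stimulated with 1-alpha,25-dihydroxyvitamin D3 (3 nM final) plus compound for 16 h at 37 C. The beta-lactamase CCF4 readout was normalized to 50 nM agonist and DMSO, and Hill fits gave IC50.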
Background: qHTS replaces the single test concentration by a dilution series.

Assay [3] shares this target. The experiment in a line: qHTS assay for small molecule agonists of vitamin D receptor signaling (AID 588543; calls by dose curve;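 further: 0% = DMSO basal and 100% = reference agonist control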). The method, boiled down:
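β-lactamase reporter, VDR-UAS-bla HEK293T, agonist mode. Cells plated 5 h at 37 °C, compound titration 16 h at 37 °C, CCF4 dye 2 h RT, ratio 460/530 nm. Hill fit → EC50, efficacy vs 50 nM 1α,25-(OH)2D3.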

Assay [4] can be described thus: qHTS assay for small molecule agonists of retinoid X receptor alpha signaling (AID 588544; calls by dose curve;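 on activation: 0% = DMSO basal wells and 100% = reference agonist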). To be noted: HEK293T RXRa-UAS-bla, beta-lactamase reporter, 18 h; 530 nm emission.
Assay [5] deals with Retinoic acid receptor RXR-alpha (Homo sapiens) (UniProt P19793). The assay is described as above.
Assay [6] deals with Thyroid hormone receptor beta (Homo sapiens) (UniProt P10828). The experiment in a line: qHTS assay for small molecule agonists of thyroid hormone receptor beta signaling (AID 588545; calls by dose curve;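 further: 0% = DMSO only and 100% = 10 nM T3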). An outline of the steps:
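Efficacy and EC50 values derive from Hill fits of qHTS titration data, normalized to 10 nM T3 and DMSO-only wells. HEK 293 reporter cells were stimulated for 18 hrs at 37 C, with beta-lactamase activity measured by CCF4 fluorescence.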

A short description of assay [7]: qHTS assay for small molecule antagonists of retinoid X receptor alpha signaling (AID 588546; active means well fitted inhibition curve with a large enough effect in the signal ratio, with a control signal flat, not every such curve was filed as active; the % refers to the signal ratio;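 further: cells stimulated with 9-cis-retinoic acid as agonist; on the % scale 0 is the no-effect control and ±100 the full control effect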). To be noted: HEK293T RXRa-UAS-bla, beta-lactamase ratio, antagonist mode; measured here: W530 green channel, cytotoxicity proxy. An outline of the steps: (§1)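 Beta-lactamase reporter inhibition, read as CCF4 fluorescence ratio (ex 405, em 460/530 nm) after 2 h at RT. HEK293T UAS-bla cells, 2500/well, were stimulated with 9-cis-RA at 500 or 100 nM final alongside test compound for 18 h at 37 C.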

Assay [8] addresses Retinoic acid receptor RXR-alpha (Homo sapiens) (UniProt P19793). The description is as above. To be noted: HEK293T RXRa-UAS-bla, beta-lactamase ratio, antagonist mode. The method, boiled down: as §1
The target of assay [9] is Thyroid hormone receptor beta (Homo sapiens) (UniProt P10828). The experiment in a line: qHTS assay for small molecule antagonists of thyroid hormone receptor beta signaling (AID 588547; active means well fitted inhibition curve with a large enough effect in the signal ratio, with a control signal flat, not every such curve was filed as active; the % refers to the signal ratio;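 further: cells stimulated with 0.4 nM T3 agonist during compound exposure; series mostly up to about 77 µM; on the % scale 0 is the no-effect control and ±100 the full control effect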). To be noted: TR-UAS-bla HEK293, beta-lactamase ratio, antagonist mode, 18 h. An outline of the steps: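 TR-UAS-bla GripTite HEK293 cells in 2% charcoal/dextran FBS medium; compounds 0.59 nM to 92 uM with T3 at 0.4nM final, 18 h at 37 C. Beta-lactamase read by CCF4 fluorescence (460/530 nm); Hill fits gave IC50 and efficacy.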

Assay [10] deals with Voltage-gated inwardly rectifying potassium channel KCNH2 (Homo sapiens) (UniProt Q12809). The experiment in a line: qHTS Assay for Small Molecule Inhibitors of the Human hERG Channel Activity (AID 588834).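 Further: top concentration of the series differs between compounds; on the % scale 0 is the no-effect control and ±100 the full control effect; lower thallium flux fluorescence means stronger hERG block; nearly all actives have a fitted effect of over 50% in size.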 An outline of the steps:
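Concentration-response qHTS measuring drop in thallium-sensitive dye signal. U2OS cells carrying BacMam hERG; compound exposure ~10 min, then stimulation buffer and 2 min read at 1 sec intervals.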

Assay [11] is described as follows: qHTS assay for small molecule activators of the p53 signaling pathway (AID 651743; active means well fitted activation curve with a large enough effect in the signal ratio, not every such curve was filed as active; the % refers to the signal ratio; further: series mostly up to about 92 µM; % of control where 0% means no effect). To be noted: HCT-116 p53RE-bla, beta-lactamase FRET ratio, 16 h; activation: stronger effect = higher value. The method, boiled down: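 HCT-116 p53RE-bla, 4,000 cells/well; 5 h settle; cpd/DMSO 16 h, 37 C; LiveBLAzer B/G 2 h RT; fluorescence intensity.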
In assay [12] the target is Tumor necrosis factor (Homo sapiens) (UniProt P01375). The experiment in a line: qHTS assay to identify small molecules that stimulate Tumor Necrosis Factor-alpha (TNF-alpha) secretion (AID 651757; active means well fitted curve in the direction sought with a large enough effect in the signal ratio; the % refers to the signal ratio; further: 0% is about no effect). An outline of the steps: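 Secreted TNF-alpha from compound-treated THP-1 cells (17 hrs, 37 C) was quantified with a homogeneous time-resolved fluorescence antibody assay.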

Assay [13] is described as follows: qHTS assay for environmental chemicals that activate the Aryl hydrocarbon Receptor (AhR) signaling pathway (AID 651777). Further: % of control where 0% means no effect; nearly all actives have a fitted effect of over 15% in size. The settings on record: 1A2-DRE human hepatoma cells, luciferase, 24 h; activation: stronger effect = higher value. The method, boiled down: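 Luminescence read-out: One-Glo added for 30 min at RT after 24 hr compound treatment (37 C, 5% CO2) of human hepatoma cells expressing a DRE/CYP1A2 promoter–luciferase reporter; increased signal indicates AhR activation.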

Assay [14] has as its target Peroxisome proliferator-activated receptor alpha (Homo sapiens) (UniProt Q07869). The experiment in a line: qHTS assay for small molecule agonists of the peroxisome proliferator-activated receptor alpha (PPARalpha) signaling pathway (AID 651778). Further: % of control where 0% means no effect. To be noted: PathHunter PPARalpha complementation, chemiluminescence, 6 h; max response: stronger effect = higher value. The method, boiled down:
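Enzyme-fragment complementation assay in which ligand-bound PPARalpha translocates and forms an active enzyme that generates chemiluminescence. Cells were plated overnight, exposed to compound for 6 hr at 37 C, and then given detection reagent for 60 min at room temperature.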

Assay [15] concerns the target Nuclear receptor ROR-gamma (Homo sapiens) (UniProt P51449). The experiment in a line: qHTS assay for small molecule antagonists of the retinoid-related orphan receptor gamma (ROR-gamma) signaling pathway (AID 651802). Further: series mostly up to about 92 µM; on the % scale 0 is the no-effect control and ±100 the full control effect; nearly all actives have a fitted effect of over 60% in size. An outline of the steps:
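Antagonism is scored as a fall in luminescence from a RORE-luciferase reporter in CHO cells expressing ROR under a TET-inducible promoter, measured 16hr after doxycycline induction in the presence of compound.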

Assay [16] in a line: qHTS assay for small molecule agonists of the antioxidant response element (ARE) signaling pathway measured by Nrf2-dependant transcriptional activity (AID 720636; active means well fitted curve in the direction sought with a large enough effect in the repeat runs; an effect the other way counts as inactive or inconclusive;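 further: HepG2 cells with an ARE-driven luciferase reporter; % of control where 0% means no effect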). The method, boiled down: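 HepG2 ARE-luc reporter line, 1% dialyzed FBS; 6 hr attachment at 37 C, compound pinned in, 16 hr at 37 C/5% CO2; ONE-Glo, 30 min RT, luminescence read.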
Assay [17] in a line: qHTS assay for small molecule antagonists of the retinoid-related orphan receptor gamma (ROR-gamma) signaling pathway - cell viability counter screen (AID 720652; active means well fitted curve in the direction sought with a large enough effect in the repeat runs; an effect the other way counts as inactive or inconclusive;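 further: series mostly up to about 92 µM; compound exposure lasted 16 hr before ATP read; on the % scale 0 is the no-effect control and ±100 the full control effect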). The method, boiled down: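 Cytotoxicity is quantified via intracellular ATP (CellTiter-Glo luminescence) in doxycycline-induced CHO ROR response element-luciferase reporter cells treated with compound for 16 hr at 37 C, 5% CO2.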

Assay [18] in a line: qHTS assay for small molecule agonists of the antioxidant response element (ARE) signaling pathway measured by Nrf2-dependant transcriptional activity - cell viability counter screen (AID 720653; active means well fitted curve in the direction sought with a large enough effect in the repeat runs; an effect the other way counts as inactive or inconclusive; further: on the % scale 0 is the no-effect control and ±100 the full control effect). To be noted: ARE-bla HepG2 viability, CellTiter-Glo ATP luminescence, 16 h; max response: stronger effect = lower value. An outline of the steps:
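ARE-bla HepG2 cells treated with compounds for 16 h at 37C; this counter screen measures viability as intracellular ATP by CellTiter-Glo luminescence after 30 min at room temperature.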

Assay [19] can be described thus: qHTS assay for cell viability of HEK293 cells (AID 743288). Further: on the % scale 0 is the no-effect control and ±100 the full control effect; nearly all actives have a fitted effect of over 50% in size. To be noted: ATP luminescence (CellTiter-Glo), 18 h; max response: stronger effect = lower value. An outline of the steps:
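Environmental chemicals tested in qHTS format against parental HEK293 cells; 18 h treatment, 37 C; read-out ATP luminescence (CellTiter-Glo), 30 min RT development.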

The nature of assay [20]: qHTS assay for cell viability of the p53RE-bla HCT-116 cell line (AID 743292). Further: on the % scale 0 is the no-effect control and ±100 the full control effect; nearly all actives have a fitted effect of over 55% in size. The method, boiled down:
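Luminescent ATP quantitation (CellTiter-Glo) served as the viability read-out; reagent was added after 16 h compound exposure at 37 C and read after 30 min at room temperature. Cells: p53RE-bla HCT-116, 4,000 per well.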

Assay [21] deals with Nuclear receptor subfamily 1 group I member 2 (Rattus norvegicus) (UniProt Q9R1A7). The experiment in a line: qHTS assay for small molecule activators of the rat pregnane X receptor (rPXR) signaling pathway (AID 651751; call rule not given here; further: 0% is about no effect). The settings on record: rPXR reporter cells, luciferase (One-Glo), 24 h.
Assay [22] in a line: qHTS assay for small molecule activators of the human pregnane X receptor (PXR) signaling pathway (AID 720659; call rule not given here; further: 0% is about no effect).

Inconclusive results are not listed. Activity calls are given as the source filed them. Unless noted, the call rests on the fitted dose curve; in most records, active means well fitted curve in the direction sought with a large enough effect; inconclusive means small, poorly fitted or top-dose-only effect, or another doubt; inactive means no such curve, though single readings can be large; an effect the other way counts as inactive or inconclusive.

Consider one molecule from PubChem BioAssay (NCATS).

Retinoic acid receptor RXR-alpha (Homo sapiens), sequence (P19793 whole entry, looked up): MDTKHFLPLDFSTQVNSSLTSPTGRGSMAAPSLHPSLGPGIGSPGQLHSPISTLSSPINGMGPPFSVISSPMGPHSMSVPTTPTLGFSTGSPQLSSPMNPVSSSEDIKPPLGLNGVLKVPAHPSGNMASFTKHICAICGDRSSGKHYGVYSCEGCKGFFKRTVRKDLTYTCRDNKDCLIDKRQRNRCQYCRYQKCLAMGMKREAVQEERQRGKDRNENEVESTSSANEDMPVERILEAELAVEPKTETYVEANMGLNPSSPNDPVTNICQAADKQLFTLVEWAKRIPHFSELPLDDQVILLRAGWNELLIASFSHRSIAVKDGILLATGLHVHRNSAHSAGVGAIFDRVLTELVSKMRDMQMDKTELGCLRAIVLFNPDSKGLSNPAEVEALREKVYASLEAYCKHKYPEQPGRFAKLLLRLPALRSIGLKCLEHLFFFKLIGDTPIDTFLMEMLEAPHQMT
Thyroid hormone receptor beta (Homo sapiens), sequence (P10828 whole entry, looked up): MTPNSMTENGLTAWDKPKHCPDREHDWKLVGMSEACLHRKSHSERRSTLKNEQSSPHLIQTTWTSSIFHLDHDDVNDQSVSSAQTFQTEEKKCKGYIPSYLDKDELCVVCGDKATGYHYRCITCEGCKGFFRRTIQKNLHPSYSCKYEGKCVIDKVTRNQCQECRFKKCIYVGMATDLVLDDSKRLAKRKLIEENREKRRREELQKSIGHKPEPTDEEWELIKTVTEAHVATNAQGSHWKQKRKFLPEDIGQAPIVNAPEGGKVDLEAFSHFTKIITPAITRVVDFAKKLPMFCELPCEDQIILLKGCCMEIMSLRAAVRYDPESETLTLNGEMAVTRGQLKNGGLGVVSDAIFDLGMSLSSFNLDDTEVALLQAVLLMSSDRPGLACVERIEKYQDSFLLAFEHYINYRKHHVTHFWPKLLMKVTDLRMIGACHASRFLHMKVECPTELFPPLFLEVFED
Vitamin D3 receptor (Homo sapiens), sequence (P11473 whole entry, looked up): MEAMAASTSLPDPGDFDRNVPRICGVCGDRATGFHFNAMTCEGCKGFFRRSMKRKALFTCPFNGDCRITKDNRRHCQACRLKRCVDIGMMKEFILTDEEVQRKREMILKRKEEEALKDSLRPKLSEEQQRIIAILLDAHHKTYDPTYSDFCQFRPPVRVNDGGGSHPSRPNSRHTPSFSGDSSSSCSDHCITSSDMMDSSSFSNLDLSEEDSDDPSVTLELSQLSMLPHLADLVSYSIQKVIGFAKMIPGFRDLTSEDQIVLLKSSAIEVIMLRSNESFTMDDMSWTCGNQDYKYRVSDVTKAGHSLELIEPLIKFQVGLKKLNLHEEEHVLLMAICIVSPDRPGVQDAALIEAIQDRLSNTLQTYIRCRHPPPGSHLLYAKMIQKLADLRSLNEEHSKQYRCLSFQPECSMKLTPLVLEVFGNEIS
Nuclear receptor subfamily 1 group I member 2 (Rattus norvegicus), sequence (Q9R1A7 whole entry, looked up): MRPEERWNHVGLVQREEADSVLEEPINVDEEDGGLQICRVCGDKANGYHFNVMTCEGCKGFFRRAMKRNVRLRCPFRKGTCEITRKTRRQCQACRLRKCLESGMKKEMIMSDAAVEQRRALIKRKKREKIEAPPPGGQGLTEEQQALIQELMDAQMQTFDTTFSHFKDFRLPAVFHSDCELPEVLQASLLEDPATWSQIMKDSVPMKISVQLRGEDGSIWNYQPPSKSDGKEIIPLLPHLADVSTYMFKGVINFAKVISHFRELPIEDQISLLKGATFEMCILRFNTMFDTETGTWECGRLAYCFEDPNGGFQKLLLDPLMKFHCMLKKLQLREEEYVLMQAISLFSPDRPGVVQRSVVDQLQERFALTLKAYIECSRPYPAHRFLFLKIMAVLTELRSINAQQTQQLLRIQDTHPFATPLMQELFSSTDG
Tumor necrosis factor (Homo sapiens), sequence (P01375 whole entry, looked up): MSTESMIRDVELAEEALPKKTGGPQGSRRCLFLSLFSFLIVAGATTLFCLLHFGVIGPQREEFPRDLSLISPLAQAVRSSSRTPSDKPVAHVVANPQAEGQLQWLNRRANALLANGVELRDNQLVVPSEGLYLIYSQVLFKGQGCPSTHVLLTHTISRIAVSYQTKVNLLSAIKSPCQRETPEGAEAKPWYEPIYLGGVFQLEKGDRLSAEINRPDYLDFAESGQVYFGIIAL
Peroxisome proliferator-activated receptor alpha (Homo sapiens), sequence (Q07869 whole entry, looked up, the tested form may be a part): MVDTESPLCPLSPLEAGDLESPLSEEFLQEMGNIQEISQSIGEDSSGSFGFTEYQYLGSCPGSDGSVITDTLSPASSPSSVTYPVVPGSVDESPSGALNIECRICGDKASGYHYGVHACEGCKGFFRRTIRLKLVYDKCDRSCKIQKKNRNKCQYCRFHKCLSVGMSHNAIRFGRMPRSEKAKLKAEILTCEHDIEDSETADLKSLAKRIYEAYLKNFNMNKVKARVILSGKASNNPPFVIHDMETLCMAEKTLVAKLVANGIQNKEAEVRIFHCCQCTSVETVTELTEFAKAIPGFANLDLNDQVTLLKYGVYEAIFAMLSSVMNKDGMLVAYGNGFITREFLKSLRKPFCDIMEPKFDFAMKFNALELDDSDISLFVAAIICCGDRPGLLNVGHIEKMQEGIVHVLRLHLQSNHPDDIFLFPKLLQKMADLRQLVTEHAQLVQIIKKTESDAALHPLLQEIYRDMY
Nuclear receptor ROR-gamma (Homo sapiens), sequence (P51449 whole entry, looked up): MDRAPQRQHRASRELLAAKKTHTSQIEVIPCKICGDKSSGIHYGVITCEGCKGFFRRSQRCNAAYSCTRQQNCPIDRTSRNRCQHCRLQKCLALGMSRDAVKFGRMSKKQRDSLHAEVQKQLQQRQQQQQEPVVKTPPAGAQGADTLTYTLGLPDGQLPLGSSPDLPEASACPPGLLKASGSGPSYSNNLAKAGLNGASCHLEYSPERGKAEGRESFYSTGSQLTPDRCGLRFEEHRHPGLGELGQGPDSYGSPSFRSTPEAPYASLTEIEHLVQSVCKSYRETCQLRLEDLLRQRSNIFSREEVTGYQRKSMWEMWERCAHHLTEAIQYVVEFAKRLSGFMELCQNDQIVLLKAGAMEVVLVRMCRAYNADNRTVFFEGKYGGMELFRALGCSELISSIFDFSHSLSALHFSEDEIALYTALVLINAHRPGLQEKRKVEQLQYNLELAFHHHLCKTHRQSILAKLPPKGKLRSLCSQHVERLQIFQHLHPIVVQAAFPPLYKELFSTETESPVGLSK
Voltage-gated inwardly rectifying potassium channel KCNH2 (Homo sapiens), sequence (Q12809 whole entry, looked up): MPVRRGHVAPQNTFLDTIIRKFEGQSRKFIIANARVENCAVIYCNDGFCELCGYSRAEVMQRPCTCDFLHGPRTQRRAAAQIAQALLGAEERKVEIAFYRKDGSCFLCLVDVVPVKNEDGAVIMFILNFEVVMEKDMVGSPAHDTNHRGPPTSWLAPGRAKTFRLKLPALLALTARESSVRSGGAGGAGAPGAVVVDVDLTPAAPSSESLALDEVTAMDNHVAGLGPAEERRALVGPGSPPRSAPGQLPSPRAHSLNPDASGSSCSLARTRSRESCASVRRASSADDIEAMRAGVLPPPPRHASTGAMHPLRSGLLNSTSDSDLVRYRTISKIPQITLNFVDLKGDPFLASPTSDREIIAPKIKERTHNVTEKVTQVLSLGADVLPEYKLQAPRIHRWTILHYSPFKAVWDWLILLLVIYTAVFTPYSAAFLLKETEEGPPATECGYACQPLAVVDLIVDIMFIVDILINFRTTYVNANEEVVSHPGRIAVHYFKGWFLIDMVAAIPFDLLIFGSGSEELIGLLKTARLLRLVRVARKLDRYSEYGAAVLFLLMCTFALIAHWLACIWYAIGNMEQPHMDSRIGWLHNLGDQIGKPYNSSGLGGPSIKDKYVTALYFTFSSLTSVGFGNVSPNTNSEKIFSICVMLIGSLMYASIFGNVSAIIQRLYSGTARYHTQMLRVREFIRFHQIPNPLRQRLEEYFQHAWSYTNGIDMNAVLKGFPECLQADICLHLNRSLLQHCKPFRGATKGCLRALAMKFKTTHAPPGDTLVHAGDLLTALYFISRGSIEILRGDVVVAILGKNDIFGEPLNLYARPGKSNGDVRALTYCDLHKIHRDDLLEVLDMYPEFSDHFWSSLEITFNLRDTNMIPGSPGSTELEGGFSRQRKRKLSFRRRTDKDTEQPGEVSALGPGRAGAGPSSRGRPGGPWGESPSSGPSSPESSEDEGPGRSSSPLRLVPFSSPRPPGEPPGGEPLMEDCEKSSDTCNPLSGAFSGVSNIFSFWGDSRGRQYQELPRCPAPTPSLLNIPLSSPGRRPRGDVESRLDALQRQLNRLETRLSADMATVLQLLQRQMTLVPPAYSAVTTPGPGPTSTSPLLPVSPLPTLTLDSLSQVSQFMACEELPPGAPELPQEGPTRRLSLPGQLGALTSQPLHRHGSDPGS
Peroxisome proliferator-activated receptor gamma (Homo sapiens), sequence (P37231 whole entry, looked up): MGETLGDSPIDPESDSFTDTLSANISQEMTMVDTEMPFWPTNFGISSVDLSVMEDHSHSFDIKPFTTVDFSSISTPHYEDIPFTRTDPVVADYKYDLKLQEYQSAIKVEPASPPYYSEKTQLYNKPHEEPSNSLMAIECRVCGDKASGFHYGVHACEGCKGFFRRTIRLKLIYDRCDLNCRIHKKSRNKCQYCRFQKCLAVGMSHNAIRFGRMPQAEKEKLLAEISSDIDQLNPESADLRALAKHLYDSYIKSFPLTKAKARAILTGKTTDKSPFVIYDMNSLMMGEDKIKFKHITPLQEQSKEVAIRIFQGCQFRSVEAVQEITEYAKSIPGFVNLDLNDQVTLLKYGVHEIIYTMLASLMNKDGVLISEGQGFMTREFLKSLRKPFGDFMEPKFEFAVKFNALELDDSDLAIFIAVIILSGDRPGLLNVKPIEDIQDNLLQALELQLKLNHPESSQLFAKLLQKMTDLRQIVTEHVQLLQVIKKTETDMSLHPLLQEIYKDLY

With `Cc1cccc(O)c1C`, the Potency entry in [1], in [2], in [10], in assay [15], in assay [16] and in assay [17] was “inactive” in each case. In assay [20], the Potency entry was “inactive”. The result in [3], in assay [5], in [6], in assay [12] and in assay [22] was inactive. The max response in [4] was -18.7%; in assay [7], 10.3%; in assay [8] it was 20.3% (inactive); in assay [14] it was -2.92% (inactive); in [18], -1.51% (inactive); in [19], -3.02% (inactive). Also, the max response in assay [21] is -0.434% (inactive). Moreover, the activity change % (negative = inhibition) in assay [9] is 4.76% (inactive). Also, the activation was -2.61% (inactive) in [11] and -0.837% (inactive) in assay [13].
